Compound activity: PubChem, National Center for Advancing Translational Sciences (NCATS)
PI5P4K alpha inh – qHTS for Inhibitors of phosphatidylinositol 5-phosphate 4-kinase (PI5P4K); Phosphatidylinositol 5-phosphate 4-kinase type-2 alpha (Homo sapiens), P48426; PI5P4Kalpha enzyme, ADP-Glo luminescence, 60 min; stronger effect = lower value; max response, %; 1.2% of 330,000 active; AID 652105, 2013; active means max response of -50% or lower; inconclusive means between -30% and -50%; inactive means -30% or higher; further: value at the top dose of about 77 µM
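Reactions run in 0.038 M HEPES pH 7.4, 0.28 mM EGTA, 0.1% CHAPS and 5% DMSO, with PI5P4Kalpha, substrate, compound and 5 microM ATP final, one hour at room temperature. Readout is ADP-Glo luminescence.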
Tb PFK inh – qHTS Assay to Find Inhibitors of T. brucei phosphofructokinase; T. brucei PFK, ADP-Glo luminescence; Potency, µM (doses to about 57.5 µM), actives largely listed as inhibitors; 0.17% of 330,000 active; AID 485367, 2010; further: nearly all actives have a fitted effect of over 60% in size
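Compounds were pin-transferred as a titration series up to 57 uM into substrate buffer (0.5 mM F6P, 0.1 mM ATP, pH 8.0), then 1.25 nM PFK was added and reactions ran 45 min before ADP-Glo detection.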
PI4K2A inh – qHTS for small molecular inhibitors of PI4K2A. Phosphatidylinositol 4-kinase type 2-alpha (Homo sapiens), Q9BTU6. purified PI4K2A, ADP-Glo luminescence, 1 h; stronger effect = lower value. activity change, negative = inhibition, % at 76.9 µM. 0.13% of 420,000 active; in the data active means activity change below about -50%; inconclusive means mostly about -30% to -49%
Target sequence (Q9BTU6 whole entry, looked up): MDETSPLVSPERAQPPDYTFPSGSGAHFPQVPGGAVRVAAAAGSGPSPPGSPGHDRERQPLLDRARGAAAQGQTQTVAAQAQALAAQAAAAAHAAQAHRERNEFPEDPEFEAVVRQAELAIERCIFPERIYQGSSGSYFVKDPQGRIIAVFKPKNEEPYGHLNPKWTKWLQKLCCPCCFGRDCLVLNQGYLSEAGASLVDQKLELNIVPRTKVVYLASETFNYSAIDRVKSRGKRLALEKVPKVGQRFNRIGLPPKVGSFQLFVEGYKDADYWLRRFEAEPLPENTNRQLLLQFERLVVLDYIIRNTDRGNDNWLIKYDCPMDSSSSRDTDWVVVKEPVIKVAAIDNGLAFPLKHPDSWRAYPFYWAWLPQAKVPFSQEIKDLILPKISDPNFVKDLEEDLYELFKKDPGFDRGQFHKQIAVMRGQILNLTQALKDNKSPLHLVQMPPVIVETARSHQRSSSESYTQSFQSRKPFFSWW
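PI4K2A activity was measured by ADP-Glo luminescence: enzyme (4 ug/mL stock) and phosphatidylinositol (1.2 mM stock) in Tris pH 7.5/MgCl2/EGTA/Triton X-100 buffer were reacted with ATP (300 microM stock) for one hour at ambient temperature.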
PGK inhibitor – qHTS Assay to Find Inhibitors of Phosphoglycerate Kinase | PGK/GAPDH coupled, Kinase-Glo luminescence, 60 min | AID 602233, 2012 | 0.043% of 380,000 active | Phosphoglycerate kinase, glycosomal (Trypanosoma brucei brucei), P07378 | Potency, µM (series often up to 57.5 µM), usual class: inhibitors; further: nearly all actives have a fitted effect of over 60% in size
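Recombinant glycosomal PGK reaction used 1,3-bisphosphoglycerate generated in-well by GAPDH (100nM final) in 100mM TEA pH 7.6, 5mM MgCl2, 0.01% Tween-20. After 60 minutes at room temperature, ATP was read by Kinase-Glo Plus luminescence end-point.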
Pin1 inhibitor – qHTS Assay to Find Inhibitors of Pin1 | Potency, µM (titrated, usually from 115 µM), actives largely listed as inhibitors | 0.009% of 390,000 active | Pin1 FP peptide displacement, HiFluor488, 10 min | AID 504891, 2011; active means well fitted inhibition curve with a large enough effect in the polarisation, with a control signal flat, not every such curve was filed as active; inconclusive means small, poorly fitted or top-dose-only effect, or effect the other way, or a change in a side signal; inactive means no such curve, though single readings can be large or run the other way; the % refers to the polarisation
Target sequence (Q13526 whole entry, looked up): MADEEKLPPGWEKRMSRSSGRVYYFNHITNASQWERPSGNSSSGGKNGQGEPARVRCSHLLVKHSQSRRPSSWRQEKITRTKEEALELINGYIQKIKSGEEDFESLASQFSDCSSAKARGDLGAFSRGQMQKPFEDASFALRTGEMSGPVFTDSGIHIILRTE
Of the large screens only hits and unclear results are named; the others gave an inactive call. Shown is part of a subset that was picked to be rich in hits. Unless noted, the call rests on the fitted dose curve; in most records, active means well fitted curve in the direction sought with a large enough effect; inconclusive means small, poorly fitted or top-dose-only effect, or another doubt; inactive means no such curve, though single readings can be large; an effect the other way counts as inactive or inconclusive.

Cc1cc(=O)[nH]c(Nc2cccc(F)c2)n1	none
N#Cc1ccc2c(=O)n(-c3ccccc3)sc2c1	PI5P4K alpha inh -85.1 (no result: Tb PFK inh, Pin1 inhibitor)
Cn1c(SCC(=O)Nc2ccc(C(=O)O)cc2)nc2scc(-c3ccccc3Cl)c2c1=O	PI5P4K alpha inh -70.7
CC(CCC(=O)NN)C1CCC2C3CCC4CC(O)CCC4(C)C3CCC12C (stereo not given)	none (no result: Tb PFK inh)
O=C(N/N=C/c1cccc([N+](=O)[O-])c1O)c1cccs1	PI5P4K alpha inh -51
CCOC(=O)c1ccc(N2CSC3=C(C#N)C(c4cccs4)CC(=O)N3C2)cc1 (stereo not given)	PI5P4K alpha inh -69.9
Cc1ccccc1-n1c(SC/C(O)=C(\C#N)c2nc3ccccc3[nH]2)nnc1-c1ccncc1	PI5P4K alpha inh inconclusive
CC(=O)N[C@@H](CO)C(=O)N[C@@H](CC(=O)O)C(=O)N[C@@H](CCCCN)C(=O)N1CCC[C@H]1C(=O)O	none (no result: PI5P4K alpha inh, Tb PFK inh, PGK inhibitor, Pin1 inhibitor)
CCOC(=O)c1ccc(-c2ccc3ncnc(NCc4cccs4)c3c2)o1	none (no result: PI5P4K alpha inh, Tb PFK inh, PI4K2A inh, PGK inhibitor)
O=C(Nc1ccc(S(=O)(=O)N2CCOCC2)cc1)c1cc(Cl)ccc1NS(=O)(=O)c1ccc(Cl)s1	none (no result: PI5P4K alpha inh, Tb PFK inh, PGK inhibitor, Pin1 inhibitor)
COc1cc(/C=C2\SC(c3ccccc3)=NC2=O)cc(Cl)c1O	PI5P4K alpha inh -99
CCOC(=O)N1CCC(N(C(=O)Nc2ccc(Cl)c(Cl)c2)C(C)CC)CC1 (stereo not given)	Tb PFK inh 24µM (no result: PI5P4K alpha inh)
CCOC(=O)/C(C#N)=C\c1cc(OC)c(OC)cc1[N+](=O)[O-]	PI5P4K alpha inh -70.2
CCOC(=O)c1c(N2C(=O)Nc3ccccc3N2O)n[nH]c1-c1cccc(Cl)c1	PI5P4K alpha inh -65.6
Cc1ccc(CSc2nnc(-c3ccccc3)n2Cc2ccco2)cc1	none (no result: PI5P4K alpha inh, Tb PFK inh, PGK inhibitor, Pin1 inhibitor)
CCOc1ccc(Nc2nc(N)c3ccccc3n2)cc1	PI4K2A inh -80, PGK inhibitor inconclusive
CC(CCC(C)C(C)(C)C)[C@@H]1CC[C@H]2C3C[C@H](OS(O)(=S)=S)[C@H]4C[C@H](OS(O)(=S)=S)[C@@H](OS(O)(=S)=S)C[C@]4(C)[C@H]3CC[C@]12C (stereo not given in full) (tested in a mixture with another compound)	PI5P4K alpha inh inconclusive, PI4K2A inh -58.6, PGK inhibitor 25.1µM, Pin1 inhibitor inconclusive
O=C1C(=O)c2cccnc2-c2ncccc21	PI4K2A inh -73.8 (no result: Tb PFK inh, PGK inhibitor, Pin1 inhibitor)
CCOC(=O)/C(C#N)=C\c1ccc(OC)c(OC)c1	none
COc1cc(S(N)(=O)=O)cc(C(=O)O)c1OC	none (no result: PI5P4K alpha inh, Tb PFK inh, PGK inhibitor, Pin1 inhibitor)
Cc1ccc(S(=O)(=O)Nc2c(Cl)c(Cl)c(O)c3ccccc23)cc1	Tb PFK inh 15.1µM (no result: PI5P4K alpha inh, PI4K2A inh, PGK inhibitor, Pin1 inhibitor)
COc1ccc(Cn2c3nc4ccccc4nc3c3c(=O)n(Cc4ccco4)c(C)nc32)cc1	none (no result: PI5P4K alpha inh, PI4K2A inh, PGK inhibitor, Pin1 inhibitor)
COC(=O)C1=C2SC(C)C(=O)N2C(N)=C(C#N)C1c1cc(OC)c(OC)c(OC)c1 (stereo not given)	PI5P4K alpha inh inconclusive
COc1ccc(S(=O)(=O)c2c(N)n(Cc3ccco3)c3nc4ccccc4nc23)cc1	PI5P4K alpha inh -89, PI4K2A inh inconclusive, Pin1 inhibitor inconclusive
COc1ccc(N2CSC3=C(C#N)C(c4cccs4)CC(=O)N3C2)cc1 (stereo not given)	none (no result: PI5P4K alpha inh)
COC1=C(Br)C(=O)c2ncccc2C1=O	PI5P4K alpha inh inconclusive, PI4K2A inh -55.1, PGK inhibitor inconclusive (no result: Tb PFK inh, Pin1 inhibitor)
CCOc1cc(/C=C2\SC(N)=NC2=O)ccc1O	PI5P4K alpha inh inconclusive
Cc1cc(C)n2c(SC/C(O)=C(\C#N)c3nc4ccccc4[nH]3)nnc2n1	PI5P4K alpha inh -81, Pin1 inhibitor inconclusive
Cc1cc2c(=O)n(C)c(SCC(=O)Nc3ccccc3)nc2s1	none
O=C(N/N=C/c1ccc([N+](=O)[O-])cc1)c1cccs1	Tb PFK inh inconclusive
CC1=CN2C(=N)/C(=C/c3ccco3)C(=O)N=C2S1	PI5P4K alpha inh inconclusive, Pin1 inhibitor inconclusive
CC1=C(C(=O)OCc2ccccc2)C(c2ccc(Cl)cc2)NC(=O)N1CCCC(=O)O (stereo not given)	PI5P4K alpha inh -100
N#CC1C(=O)NC(=O)C(C#N)C12CCCc1sccc12 (stereo not given)	PI5P4K alpha inh inconclusive (no result: Tb PFK inh, Pin1 inhibitor)
CC1=C(C(=O)OCc2ccccc2)C(c2ccc(Br)cc2)NC(=O)N1CCCCCC(=O)O (stereo not given)	none (no result: Tb PFK inh)
COC(=O)C1=C2SC(C)C(=O)N2C(N)=C(C#N)C1c1ccc(OC)c(OC)c1 (stereo not given)	PI5P4K alpha inh -58
Oc1c(Br)cc(C=Nc2ccc3nc(-c4ccccc4)[nH]c3c2)c(O)c1Br	PI5P4K alpha inh -70.9, Tb PFK inh inconclusive
CC(C)CCN(C(=O)Nc1ccc(Cl)c(Cl)c1)C1CCN(C(C)C)CC1	none (no result: PI5P4K alpha inh, Tb PFK inh)
CC1=C(C(=O)OCc2ccccc2)C(c2ccc(Br)cc2)NC(=O)N1CCCC(=O)O (stereo not given)	PI5P4K alpha inh -80
Nc1cccnc1Sc1ccc(Cl)cc1	none
COc1cc(/C=C2\SC(N)=NC2=O)cc(Br)c1O	PI5P4K alpha inh -71, Pin1 inhibitor inconclusive
O=C1O[C@H](CO)[C@@H](O)[C@H](O)[C@H]1O	none (no result: Tb PFK inh)
O=C1C2C(C(=O)N1/N=C/c1cc([N+](=O)[O-])ccc1O)C1C=CC2C12CC2 (stereo not given)	none (no result: PI5P4K alpha inh)
O=C(N/N=C/c1c(O)n(-c2ccccc2Cl)c(=O)c2ccccc12)C1COc2ccccc2O1 (stereo not given)	PI5P4K alpha inh -53, Pin1 inhibitor inconclusive
CCn1c2cc(C)sc2c2cnn(Cc3ccccc3F)c(=O)c21	none (no result: PI5P4K alpha inh, Tb PFK inh, PI4K2A inh, PGK inhibitor)
